Reference: the supplement of paper PMC10037445
Values joined by “and” are separate entries in the source; they are usually repeats but may differ in a detail not shown here. Equal entries are not always repeated. Whole data set: some 2,900 compounds, median “NF-kB SEAP reporter activity, fold change vs agonist alone” near 0.99, cut for the highest 2% near 2.6. This is one part of a sample in which the highest values are shown more often than they occur.

Key:
[1] = test system: RAW-Dual; assay: NF-kB SEAP reporter activity, fold change vs agonist alone; higher = enhanced NF-kB activity; conditions: library stock concentration (final ~1000-fold dilution): 10 mM, cytotoxicity flag (confluency mask): not cytotoxic
How it was run: (§1)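 Reporter activity is given as fold change relative to agonist-alone wells. To measure it, 50 nL of library stock was pin-tooled onto RAW-Dual macrophages (50,000 cells/well, DMEM, 384-well plates), a PRR agonist followed 1 h later, and cells stayed at 37 °C, 5% CO2. Twenty hours on, supernatant was assayed for IRF (QuantiLuc luminescence) and NF-κB (QuantiBlue, 620 nm absorbance), and wells under 70% of agonist-control IncuCyte confluency in both mask sets were marked cytotoxic.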

[2] = test system: RAW-Dual; assay: NF-kB SEAP reporter activity, fold change vs agonist alone; cytotoxicity flag (confluency mask): not cytotoxic; higher = enhanced NF-kB activity
How it was run: as §1

[3] = agonist: ODN 1826 (TLR9) 0.5 ug/mL
[4] = agonist: Pam2CSK4 (TLR2/6) 0.1 ug/mL
[5] = agonist: Pam3CSK4 (TLR2/1) 0.1 ug/mL

| SMILES | NF-kB SEAP reporter activity ([1]; agonist: Imiquimod (TLR7) […]) | NF-kB SEAP reporter activity ([1]; agonist: MPLA (TLR4) […]) | NF-kB SEAP reporter activity ([2]; agonist: LPS (TLR4) 0.1 ug/mL) | NF-kB SEAP reporter activity [2, 3] | NF-kB SEAP reporter activity [2, 4] | NF-kB SEAP reporter activity [2, 5] |
| --- | --- | --- | --- | --- | --- | --- |
| O=C(NCCO)c1cccc(-c2cc(Nc3ccc(OC(F)(F)F)cc3)ncn2)c1 (library stock concentration (final ~1000-fold dilution): 10 mM) | – | – | 1.15 | 0.796 | 0.96 | 1.03 |
| Cc1cc(N=Nc2ccc3c(c2)CCC(=O)N3)c(N)cc1O | 1.35 | 1.77 | – | – | – | – |
| Cc1[nH]nc(C(F)(F)F)c1Cc1sc2c(c1C(=O)N1CC(C)(O)CO1)c(=O)n(C)c(=O)n2C(C)C (configuration not stated) (library stock concentration (final ~1000-fold dilution): 10 mM) | – | – | 1.81 | 1.27 | 0.918 | 1.06 |
| Cc1cc(N=Nc2ccc3c(c2)CCC(=O)N3)c(N)cc1O (library stock concentration (final ~1000-fold dilution): 10 mM) | – | – | 1.42 | 1.33 | 0.692 | 1.22 |
| CC(=O)N1CCC(Nc2cc(C(=O)NCC(O)CN3CCc4ccccc4C3)ncn2)CC1 (configuration not stated) (library stock concentration (final ~1000-fold dilution): 10 mM) | – | – | 1.08 | 0.948 | 1.13 | 1.17 |
| O=C(O)C1=C/C(=N\Nc2ccc(S(=O)(=O)Nc3ccccn3)cc2)C=CC1=O (library stock concentration (final ~1000-fold dilution): 10 mM) | – | – | 1.65 | 1.26 | 0.969 | 0.851 |
| Cc1cc(N=Nc2ccc(S(=O)(=O)Nc3ccccn3)cc2)c(N)cc1O (library stock concentration (final ~1000-fold dilution): 10 mM) | – | – | 3.77 | 2.32 | 0.966 | 2.13 |
| CC1c2cccc(O)c2C(=O)C2=C(O)C3(O)C(=O)C(C(N)=O)=C(O)C(N(C)C)C3C(O)C21 (configuration not stated) (library stock concentration (final ~1000-fold dilution): 10 mM) | – | – | 1.81 | 0.966 | 0.896 | 0.885 |
| Cc1[nH]nc(C(F)(F)F)c1Cc1sc2c(c1C(=O)N1CC(C)(O)CO1)c(=O)n(C)c(=O)n2C(C)C (configuration not stated) | 1.11 | 1.25 | – | – | – | – |
| O=C(Nc1ccc(OC(F)(F)F)cc1)c1sccc1NCc1ccnc2ccccc12 | 1.77 | 2.25 | – | – | – | – |
| O=C(O)C1=C/C(=N\Nc2ccc(S(=O)(=O)Nc3ccccn3)cc2)C=CC1=O | 1.07 | 1.31 | – | – | – | – |
| Cc1cc(C)nc(NC(=S)N2CCN(Cc3ccc(C(F)(F)F)cc3)CC2)c1 | 0.758 | 0.954 | – | – | – | – |
| Cc1cc(Nc2ccc(NC(=O)c3ccc(Nc4ccnc5ccccc45)cc3)cc2)nc(N)n1 (library stock concentration (final ~1000-fold dilution): 10 mM) | – | – | 2.34 | 0.228 | 0.856 | 1.34 |
| Cc1cc(N=Nc2ccc(S(=O)(=O)Nc3ccccn3)cc2)c(N)cc1O | 1.38 | 2.48 | – | – | – | – |
| O=C(Nc1ccc(OC(F)(F)F)cc1)c1sccc1NCc1ccnc2ccccc12 (library stock concentration (final ~1000-fold dilution): 10 mM) | – | – | 2.86 | 1.18 | 0.672 | 1.07 |
| CC(=O)N1CCC(Nc2cc(C(=O)NCC(O)CN3CCc4ccccc4C3)ncn2)CC1 (configuration not stated) | 0.92 | 1.03 | – | – | – | – |
| CCC(=O)OC1CC(=O)OC(C)C/C=C/C=C/C(O)C(C)CC(CC=O)C(OC2OC(C)C(OC3CC(C)(O)C(OC(=O)CC)C(C)O3)C(N(C)C)C2O)C1OC (configuration not stated) (library stock concentration (final ~1000-fold dilution): 10 mM) | – | – | 0.93 | 1.02 | 1.06 | 1.21 |
| O=C(c1ccccc1)C(O)O (library stock concentration (final ~1000-fold dilution): 10 mM) | – | – | 1.12 | 1.04 | 1.14 | 1.07 |
| O=C(c1ccccc1)C(O)O | – | 1.19 | – | – | – | – |
| O=C(NCCO)c1cccc(-c2cc(Nc3ccc(OC(F)(F)F)cc3)ncn2)c1 | 1.09 | 1.23 | – | – | – | – |
| CC1c2cccc(O)c2C(=O)C2=C(O)C3(O)C(=O)C(C(N)=O)=C(O)C(N(C)C)C3C(O)C21 (configuration not stated) | – | 1.13 | – | – | – | – |
| COc1ccc2c(c1O)-c1c(O)c(OC)cc3c1C(C2)[N+](C)(C)CC3 (configuration not stated) (library stock concentration (final ~1000-fold dilution): 10 mM) | – | – | 1.1 and 1.18 | 0.935 and 1.11 | 1.01 and 1.08 | 0.967 and 1.08 |
| Cc1cc(C)nc(NC(=S)N2CCN(Cc3ccc(C(F)(F)F)cc3)CC2)c1 (library stock concentration (final ~1000-fold dilution): 10 mM) | – | – | 0.783 | 0.834 | 0.805 | 0.809 |
| CCC(=O)OC1CC(=O)OC(C)C/C=C/C=C/C(O)C(C)CC(CC=O)C(OC2OC(C)C(OC3CC(C)(O)C(OC(=O)CC)C(C)O3)C(N(C)C)C2O)C1OC (configuration not stated) | 0.961 | 1.07 | – | – | – | – |
